Screening data: PubChem BioAssay, National Center for Advancing Translational Sciences (NCATS)
HT1080 IDH1KD tx – toxicity to HT-1080 IDH1 knockdown cells (counter line). 2% of 360,000 active. Potency, µM (doses to about 46.1 µM), for inactives: top-dose activity, negative = toxicity, hits mostly cytotoxic. HT-1080 IDH1 knockdown viability, ATP luminescence, 48 h. AID 686971;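 note: 0% = DMSO wells and -100% = cell-free medium wells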
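Luminescent ATP read-out (CellTiter-Glo, 10 min at room temperature) after 48 h compound exposure at 37 °C gave viability of IDH1-knockdown HT-1080 cells. Activity was normalised to DMSO and cell-free wells, then fitted as concentration-response curves.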
DT40 TDP1 no CPT – qHTS for Inhibitors of human tyrosyl-DNA phosphodiesterase 1 (TDP1): qHTS in cells in absence of CPT; DT40 Tdp1-/- hTDP1 cells, no CPT, ATP luminescence, 48 h; Potency, µM (series often up to 46.2 µM), inactives show top-dose activity change, negative = growth inhibition, most hits filed as inhibitors; 15% of 420,000 active; note: nearly all actives have a fitted effect of over 55% in size
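Camptothecin absent (DMSO only). Human TDP1-complemented DT40 knockout cells, 400 cells/well, 37 °C for minimum 48 hr; ATP measured via CellTiter-Glo, 30 min dark incubation, luminescence.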
KB-3-1 cytotox – KB-3-1 parental cell cytotoxicity; KB-3-1 viability, CellTiter-Glo ATP luminescence, 72 h; Potency, µM (titrated, usually from 46.1 µM), hits mostly cytotoxic; 1.4% of 400,000 active; note: nearly all actives have a fitted effect of over 60% in size
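Here the drug-naive KB-3-1 line serves as comparator for MDR sub-line selectivity; cells received compound titrations, 72 h at 37 °C, then CellTiter-Glo readout.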
HT1080-NT tox – kills 2HG-producing HT-1080-NT fibrosarcoma cells | AID 686970 | HT-1080-NT fibrosarcoma viability, CellTiter-Glo ATP luminescence, 48 h | 1.6% of 360,000 active | Potency, µM (top dose mostly 46.1 µM), for the others: at the top dose activity, negative = less viability, most hits filed as cytotoxic;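 note: NT is the 2HG producing partner of a matched IDH1 knockdown line; 0% = DMSO-treated cells and -100% = media-only wells without cells; nearly all actives have a fitted effect of over 55% in size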
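Viability by CellTiter-Glo luminescence after 48 h compound exposure at 37C of HT-1080-NT cells (750/well, RPMI, 5% FBS). % activity scaled between DMSO wells and medium-only wells, then curve-fitted and categorized by curve class.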
TDP1 cell CPT – DT40-hTDP1 cell growth loss with CPT; chicken DT40 Tdp1-/-;hTDP1 cells + 20 nM CPT, ATP luminescence, 48 h; Potency, µM (series often up to 46.2 µM), without a hit: top-dose activity change, negative = growth inhibition, most hits filed as inhibitors; 12% of 420,000 active; AID 686979; note: nearly all actives have a fitted effect of over 55% in size
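Chicken DT40 Tdp1-/- cells stably complemented with human TDP1 were seeded at 400 cells/well in medium containing 20 nM camptothecin, exposed to pin-transferred compounds, and grown at 37 °C for at least 48 hr. Viability was read as ATP luminescence.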
KB-V1 MDR tox – KB-V1 MDR subline cytotoxicity; KB-V1 MDR cells viability, CellTiter-Glo, 72 h; 3.4% of 400,000 active; AID 1347076; Potency, µM (top dose mostly 46.1 µM), actives largely listed as cytotoxic; note: nearly all actives have a fitted effect of over 60% in size
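Potencies derive from concentration-effect curves fitted to normalized luminescence (CellTiter-Glo) of KB-V1 cells treated for 72 h at 37 degrees C in phenol-red-free DMEM containing 10% FBS.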
Starred values were filed as active, the others as inactive; i = inactive; ? = inconclusive; . = no result given; [ ] = another dose, or the depositor's remark. Compounds with a hit are over-represented: about 19% of the library has one in this group of screens. Calls come from the whole dose curve; as a rule, active = well fitted curve in the direction sought with a large enough effect; inconclusive = small, poorly fitted or top-dose-only effect, or another doubt; inactive = no such curve, though single readings can be large; an effect the other way counts as inactive or inconclusive. Unless noted, % is set by controls: 0 for no effect and ±100 for the full control effect; potency is the fitted concentration of half-maximal effect.

SMILES	HT1080 IDH1KD tx	DT40 TDP1 no CPT	KB-3-1 cytotox	HT1080-NT tox	TDP1 cell CPT	KB-V1 MDR tox
CCc1ccc(CN(Cc2ccco2)c2cnc(S(C)(=O)=O)nc2C(=O)Nc2cccc(C)c2)cc1	.	20.6µM*	i	.	13µM*	i
COC(=O)/C=C/c1oc2ccccc2c1C	2.2%	-18.9%	i	3.2%	-14.9%	i
CCOC(=O)c1[nH]c(=O)[nH]c1CSc1nc(C)cc(C)n1	0.9%	2.6%	i	11.1%	-3.5%	i
COc1ccc(CCNC(=O)CCOc2ccc(C(C)(C)C)cc2)cc1OC	0.6%	?	i	4.5%	?	?
Cc1c(CNC2CCCCCC2)c(C(=O)O)c(C)n1Cc1c(F)cccc1Cl	.	?	i	.	?	?
CCOc1ccc(NS(=O)(=O)c2ccc3c4c(cccc24)C(=O)N3)cc1	.	?	i	.	16.4µM*	i
CC(C)(C)c1ccc(OCC(=O)Nc2ccc(-c3nc4cccnc4o3)cc2)cc1	-2.1%	9.2µM*	i	-4.4%	?	i
Fc1cccc(NC(=S)NNc2ccccc2)c1	5.0%	2.59µM*	i	9.7%	3.26µM*	i
CC(=O)N1CCN(C(=O)c2cc3ccccc3o2)CC1	7.2%	-10.5%	i	10.6%	7.1%	?
CCCCNC(=O)c1ccc2nc(-c3cccs3)c(-c3cccs3)nc2c1	.	20µM*	i	.	?	i
COc1ccc(-c2noc(Cn3cc(S(=O)(=O)N4CCCC4)ccc3=O)n2)cc1	2.8%	1.4%	i	1.2%	2.1%	5.8µM*
O=[N+]([O-])c1nn(-c2ccccc2)n(O)c1=NCCc1ccccc1	-0.5%	14.6µM*	?	2.8%	6.51µM*	?
CC1=CC(C)(C)Nc2ccc(OC(=O)CN3C(=O)CCC3=O)cc21	2.51µM*	2.82µM*	i	?	2.91µM*	?
O=C(NC1CCCCC1)c1[nH]c(C(F)(F)F)nc1-c1ccccc1	-4.0%	-12.2%	i	4.1%	?	i
COc1ccccc1NC(=O)C1CCN(c2cnccn2)CC1	.	5.5%	i	.	-20.2%	i
COc1cccc(CNC(=O)[C@@H]2CCCN2C(=O)[C@H]2CCCCN2C(=O)c2cccs2)c1	4.7%	-7.1%	i	20.9%	-6.7%	?
CCCCNc1c(-c2cc3ccccc3o2)nc2nc(C)cc(C)n12	-5.1%	23.1µM*	?	-8.2%	?	?
COc1ccc(NC(=O)c2cn(-c3ccccc3)nc2-c2cc3ccccc3o2)cc1	-9.4%	20.6µM*	i	-11.1%	16.4µM*	i
Cc1cccc(NC(=O)c2ccccc2NC(=O)C2CCCCC2)c1C	18.5%	?	i	-1.4%	-29.3%	18.4µM*
CCCC(=O)Nc1ccc2c(c1)nc(CN1CCN(C(=O)OCC)CC1)n2CC	?	2.31µM*	3.26µM*	?	3.66µM*	i
CCCCOCCCNC(=O)C[C@@H]1C[C@@]2(C(=O)OC)CCCCC=C2N(Cc2ccco2)C1=O	7.4%	16.4µM*	i	2.1%	?	i
O=C(Nc1ccc(Br)cn1)c1coc(=O)c(Br)c1	-18.3%	3.66µM*	i	-9.3%	1.46µM*	i
C=CCNC(=O)C(=O)NCC(c1ccc2c(c1)OCO2)N1CCOCC1 (configuration not stated)	25.4%	17.5%	i	6.2%	-1.1%	i
CS(=O)(=O)Nc1cccc(NC(=O)c2cccc3c(-c4cccc(C(N)=O)c4)coc23)c1	?	?	?	?	18.4µM*	i
O=C(COc1ccc([N+](=O)[O-])cc1)Nc1nc(-c2ccccn2)cs1	?	5.8µM*	?	?	4.61µM*	?
SMILES	HT1080 IDH1KD tx	DT40 TDP1 no CPT	KB-3-1 cytotox	HT1080-NT tox	TDP1 cell CPT	KB-V1 MDR tox
CN1CCN(Cc2c(O)ccc3c(=O)c(Oc4ccccc4Cl)c(C(F)(F)F)oc23)CC1	-11.8%	-7.1%	i	-4.1%	?	i
CC1(c2ccc(Cl)cc2)NC(=O)N(CC(=O)N2CCN(S(=O)(=O)c3ccccc3)CC2)C1=O (configuration not stated)	-5.9%	?	i	-15.1%	?	i
CSc1ccccc1NC(=O)CSCc1ccc(Br)cc1	15.6%	-2.5%	i	8.2%	3.4%	20.6µM*
CCOc1ccccc1N1CC(c2nc3ccccc3n2CCCOc2ccccc2OC)CC1=O (configuration not stated)	.	-26.5%	i	.	?	i
CN(C)S(=O)(=O)N(CC(=O)NCCSCc1cccc(Cl)c1)c1ccccc1	.	23.1µM*	i	.	?	?
Cc1ccc(N2C(=O)CCSC23C(=O)N(Cc2ccccc2)c2ccccc23)cc1 (configuration not stated)	.	16.4µM*	i	.	?	?
C/C(=N\NC(=O)c1c(C)nc2ccccn12)c1ccc(C(C)(C)C)cc1	-26.5%	11.6µM*	i	-24.8%	18.4µM*	?
CCOc1ccc(C2CC(=O)c3c([nH]c(C(=O)OC)c3C)C2)cc1OC (configuration not stated)	?	-26.6%	i	?	-0.7%	?
CC1CCCC(NC(=O)CN2CCN(S(=O)(=O)c3ccc(Br)s3)CC2)C1C (configuration not stated)	-1.1%	18.4µM*	i	-3.6%	?	?
Cc1ccc(CNC(=O)c2cn(C)c3ccc(S(=O)(=O)N(C)C4CCCCC4)cc3c2=O)cc1	.	?	i	.	?	i
COc1cccc(C(=O)Nn2c(-c3cccs3)nc3ccccc3c2=O)c1OC	-3.4%	?	i	0.0%	-19.5%	?
O=C(Nc1ccc(OC(F)(F)F)cc1)N1CCN(c2ccnc3cc(Cl)ccc23)CC1	?	5.17µM*	?	?	4.61µM*	i
COc1ccccc1-c1ncn(Cc2cccc(-c3ccccc3)c2)c1CC(C)C	?	18.4µM*	?	18.4µM*	20.6µM*	16.4µM*
CCc1nnc(NC(=O)C2=CCN(S(=O)(=O)c3ccc(F)cc3)CC2)s1	4.1%	1.6%	i	8.7%	7.4%	i
CON(C)c1nc(OCCNC(=O)OCc2ccc(Cl)cc2Cl)nc(N(C)C)n1	5.3%	8.2µM*	i	4.0%	16.4µM*	?
